Measured values from PubChem BioAssay.
For part of these data: Entries with a potency or affinity are not part of this list. Active and inactive are the calls of the source.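 How the source made its calls, unless noted: active means dose-response curve with midpoint inside the tested range, moderate steepness, significant amplitude and little compound fluorescence or bead-attachment interference; inactive means the rest.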

Columns and labels:
[1] = molecular target: Cell division control protein 42 homolog (Homo sapiens) (UniProt P60953); experiment: inhibition of fluorescent GTP binding to constitutively active Cdc42 – biochemical, multiplex bead flow cytometry, Bodipy-FL-GTP, dose response (AID 1333;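 active means fitted half-maximal concentration within the tested dose range, moderate curve steepness, a statistically real signal drop, and little compound fluorescence or tag-binding interference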)
Sequence of Cell division control protein 42 homolog (Homo sapiens) (P60953 whole entry, looked up): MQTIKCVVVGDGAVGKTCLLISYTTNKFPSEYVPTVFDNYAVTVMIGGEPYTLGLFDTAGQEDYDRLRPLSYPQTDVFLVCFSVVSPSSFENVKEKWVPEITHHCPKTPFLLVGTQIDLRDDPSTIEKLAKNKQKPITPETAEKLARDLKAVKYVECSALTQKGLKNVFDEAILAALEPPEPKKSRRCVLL

[2] = molecular target: Cell division control protein 42 homolog (Homo sapiens) (UniProt P60953); experiment: inhibition of fluorescent GTP binding to wildtype Cdc42 – biochemical, multiplex bead flow cytometry, Bodipy-FL-GTP, dose response (AID 1334;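 active means fitted half-maximal concentration within the tested range, moderate curve steepness, significant signal drop, and little compound fluorescence or bead-linkage interference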); conditions: bead-based flow cytometry, Bodipy-FL-GTP binding to GST-Cdc42; at 100 µM (top of the series) unless noted
[3] = molecular target: GTPase HRas (Homo sapiens) (UniProt P01112); experiment: Ras wt fluorescent GTP loading blockade – biochemical, wildtype, multiplex bead flow cytometry, dose response (AID 1335;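 active means fitted half-maximal concentration within 10 nM to 100 µM, steepness 0.5 to 2, significant signal drop, low assay interference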); conditions: bead-based flow cytometry, Bodipy-GTP binding to GST-Ras; at 100 µM (top of the series) unless noted
Sequence of GTPase HRas (Homo sapiens) (P01112 whole entry, looked up): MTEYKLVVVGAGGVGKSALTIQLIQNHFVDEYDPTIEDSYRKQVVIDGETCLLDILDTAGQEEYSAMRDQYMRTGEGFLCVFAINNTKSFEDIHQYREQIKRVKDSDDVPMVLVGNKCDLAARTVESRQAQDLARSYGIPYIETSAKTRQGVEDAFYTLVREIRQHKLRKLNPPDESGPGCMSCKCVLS

[4] = system: Ras-related protein Rab-7a (dog), GTP binding; experiment: blockers of fluorescent GTP binding to Rab7 – biochemical, wildtype, multiplex bead flow cytometry, dose response (AID 1336; call rule not given here)
[5] = molecular target: Ras-related C3 botulinum toxin substrate 1 (Homo sapiens) (UniProt P63000); experiment: inhibition of wildtype Rac1 nucleotide loading – biochemical, multiplex bead flow cytometry, dose response (AID 1340;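 active means dose curve with midpoint inside tested range, moderate steepness, plateau gap beyond fit error, low compound glow and bead-link interference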); conditions: GST-Rac1 beads, Bodipy-FL-GTP binding; at 100 µM (top of the series) unless noted
[6] = molecular target: GTPase HRas (Homo sapiens) (UniProt P01112); experiment: blockade of GTP loading onto mutant Ras – biochemical, activated mutant, multiplex bead flow cytometry, dose response (AID 1341);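 further: GST-tagged constitutively activated Ras mutant immobilized on beads and multiplexed with other GTPases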

Compound	outcome [1]	fluorescence, percent of control (lower = inhibition) [2]	GTP binding, percent of control [3] [%]	outcome [4]	GTP binding signal, raw median fluorescence (lower = inhibition) (MCF (arbitrary fluorescence units)) [5]	outcome [6]
N#Cc1ccc(OCc2ccc(C(=O)O)o2)cc1	inactive	63.6%	87.2	inactive	37.7	inactive
CC(C)[C@H](NC(=O)c1ccccc1)C(=O)OCC(=O)NCCc1ccc(F)cc1	inactive	50.5%	66.5	inactive	209	inactive
COc1cc(/C=C2\SC(c3ccccc3)=NC2=O)cc(Cl)c1O	inactive	26.3%	71	inactive	190	inactive
CCOC(=O)c1c2c3c(c(Cl)ccc3[nH]c1=O)C(=O)c1ccccc1-2	inactive	19.1%	46.2	inactive	103	inactive
COc1cccc(OC)c1-c1nn2c(-c3cc(-c4ccccc4)n[nH]3)nnc2s1	inactive	131% [at 33.3 µM]	1380	inactive	438 [at 33.3 µM]	inactive
Nc1c([N+](=O)[O-])cc(-c2cnc[nH]2)cc1[N+](=O)[O-]	inactive	38.5%	81.1	inactive	190	inactive
COc1ccc(CNC(=O)C2CC(=O)N(c3ccc(OCC(=O)N4C(C)CCCC4C)cc3)C2)cc1 (stereo not given)	inactive	106%	177	inactive	183	inactive
Cc1ccccc1OCCn1cc(C(=O)O)c2c(C)cccc21	inactive	53%	176	inactive	55.6	inactive
C/C(=N\Nc1ccc(S(N)(=O)=O)cc1[N+](=O)[O-])c1ccc2c(c1)OCO2	inactive	36.3%	79.8	inactive	220	inactive
CN1/C(=C\C=C(/C#N)C(=O)Nc2ccc(Cl)cc2)C(C)(C)c2ccccc21	inactive	76.8%	80	inactive	226	inactive
COc1ccc(C)cc1NC(=O)COC(C)=O	inactive	94.8%	180	inactive	179	inactive
O=C(CSc1ccc2nnc(-c3ccccn3)n2n1)Nc1ccc2c(c1)OCO2	inactive	39.5%	53.4	inactive	120	inactive
Cc1ccc(C)c(N(CC(N)=O)S(C)(=O)=O)c1	inactive	103%	135	inactive	164	inactive
Cc1nonc1OCCNc1ccc([N+](=O)[O-])cc1[N+](=O)[O-]	inactive	50.3%	63.5	inactive	209	inactive
OC(CN1CCN(Cc2ccc3c(c2)OCO3)CC1)c1c[nH]c2ccccc12 (stereo not given)	inactive	36.1%	78.7	inactive	281	inactive
N#Cc1ccc2ccn(CC(=O)N3CCCc4ccccc43)c2c1	inactive	40%	89.5	inactive	351	inactive
COC(=O)c1ccccc1NC(=O)CSCC(=O)Nc1ccccc1OC	inactive	37.9%	81.9	inactive	230	inactive
CCCCn1c(SCC(=O)c2ccccc2)nc2c1c(=O)[nH]c(=O)n2C	inactive	48.7%	61.3	inactive	197	inactive
O=C(O)c1cc(Sc2ccccc2)nc2ccccc12	inactive	56.6%	81.9	inactive	30.1	inactive
O=C(CSc1ccccc1)Nc1ccc(C(=O)Nc2cccc(O)c2)cc1	inactive	33.6%	77.9	inactive	193	inactive
O=C(O)c1cccnc1SCc1cccc(F)c1	inactive	78.4%	92.9	inactive	52.6	inactive
N#C/C(=C\c1ccccc1)c1nc2ncccc2[nH]1	inactive	36.8%	82.5	inactive	276	inactive
O=C(O)c1ccccc1OCc1ccccc1Br	inactive	84.6%	98	inactive	65.5	inactive
COc1ccc(O)c(CN2CCN(CCc3ccccc3)C(CCO)C2)c1 (stereo not given)	inactive	37.3%	84.3	inactive	273	inactive
OCC(CO)(CO)NCc1ccc(-c2ccccc2)cc1	inactive	49.9%	65.6	inactive	214	inactive
C=CCc1ccccc1OCC(O)CN1CCN(C(=O)OCC)CC1 (stereo not given)	inactive	48.3%	60.5	inactive	194	inactive
CCOc1ccc(C2C(C(=O)O)CCC(=O)N2C2CCCCC2)cc1 (stereo not given)	inactive	23%	59.8	inactive	178	inactive
O=C(O)C1CSC(CCc2ccccc2)N1 (stereo not given)	inactive	98.5%	125	inactive	87.7	inactive
COc1ccc(CNc2ccccc2C(=O)O)cc1	inactive	75.9%	93.4	inactive	44.1	inactive
Cc1nnc(N2CCOCC2)c2nn(-c3cccc(Cl)c3)c(C)c12	inactive	204%	209	inactive	306	inactive
